According to PubChem BioAssay AID1159580 (chemical genetic matrix, 2015):
Values joined by “and” are separate entries in the source; they are usually repeats but may differ in a detail not shown here. Identical values can stand only once. Out of some 5,500 compounds screened, about 2,000 (36%) were called active. Roughly 18% stayed inconclusive and do not appear here. Cut-off read from the data, not from the text of the source: active = normalized growth mostly below about 0.91 (no sharp cut-off); inconclusive = no clear call, values can overlap the other calls; inactive = mostly above about 0.92. This is one part of the list. A structure can be active in one record and inactive in another.

Assay: chemical genetic growth profiling, strain panel (AID 1159580);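 note: tested at 20 µM; growth read once vehicle control cultures reached saturation at 30 °C; 1 = growth at the plate median or of vehicle wells; lower values mean less growth of the strain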
Settings: S. cerevisiae deletion strains, growth OD

Measured: normalized growth

O=C(O)c1ccccc1Nc1cccc(C(F)(F)F)c1
0.119 (active) and 0.83 (inactive): locus YJL095W, strain BCK1, stronger effect = lower value
active: locus YAL013W, strain DEP1, stronger effect = lower value 0.857 | locus YAL021C, strain ccr4, stronger effect = lower value 0.847 | locus YAL026C, strain drs2, stronger effect = lower value 0.837 | locus YAL030W, strain snc1, stronger effect = lower value 0.817 | locus YBL061C, strain skt5, stronger effect = lower value 0.845 | locus YBR009C, strain hhf1, stronger effect = lower value 0.848 | locus YBR021W, strain FUR4, stronger effect = lower value 0.764 | locus YBR171W, strain sec66, stronger effect = lower value 0.69 | locus YBR231C, strain swc5, stronger effect = lower value 0.827 | locus YBR279W, strain paf1, stronger effect = lower value 0.859 | locus YCL011C, strain gbp2, stronger effect = lower value 0.86 | locus YCL016C, strain dcc1, stronger effect = lower value 0.87 | locus YCL069W, strain vba3, stronger effect = lower value 0.834 | locus YCR088W, strain abp1, stronger effect = lower value 0.793 | locus YDL005C, strain med2, stronger effect = lower value 0.882 | locus YDL035C, strain GPR1, stronger effect = lower value 0.844 | locus YDL040C, strain nat1, stronger effect = lower value 0.852 | locus YDL074C, strain BRE1, stronger effect = lower value 0.768 | locus YDR001C, strain nth1, stronger effect = lower value 0.805 | locus YDR069C, strain doa4, stronger effect = lower value 0.896 | locus YDR137W, strain rgp1, stronger effect = lower value 0.623 | locus YDR159W, strain sac3, stronger effect = lower value 0.661 | locus YDR297W, strain sur2, stronger effect = lower value 0.849 | locus YDR334W, strain swr1, stronger effect = lower value 0.788 | locus YDR335W, strain msn5, stronger effect = lower value 0.849 | locus YDR392W, strain spt3, stronger effect = lower value 0.721 | locus YDR502C, strain sam2, stronger effect = lower value 0.915 | locus YEL003W, strain gim4, stronger effect = lower value 0.842 | locus YEL037C, strain rad23, stronger effect = lower value 0.831 | locus YEL061C, strain CIN8 (second series), stronger effect = lower value 0.815 | locus YER015W, strain faa2, stronger effect = lower value 0.869 | locus YER016W, strain bim1, stronger effect = lower value 0.837 | locus YER111C, strain swi4, stronger effect = lower value 0.829 | locus YER155C, strain BEM2 (second series), stronger effect = lower value 0.763 | locus YER155C, strain BEM2, stronger effect = lower value 0.914 | locus YER167W, strain BCK2, stronger effect = lower value 0.833 | locus YFR010W, strain ubp6, stronger effect = lower value 0.858 | locus YGL167C, strain pmr1, stronger effect = lower value 0.751 | locus YGL173C, strain kem1, stronger effect = lower value 0.843 | locus YGL227W, strain vid30, stronger effect = lower value 0.812 | locus YGL240W, strain doc1, stronger effect = lower value 0.853 | locus YGL253W, strain hxk2, stronger effect = lower value 0.811 | locus YGR229C, strain SMI1, stronger effect = lower value 0.727 | locus YGR252W, strain gcn5, stronger effect = lower value 0.645 | locus YHR027C, strain rpn1, stronger effect = lower value 0.862 | locus YHR079C, strain IRE1, stronger effect = lower value 0.126 | locus YHR129C, strain ARP1, stronger effect = lower value 0.918 | locus YHR142W, strain chs7, stronger effect = lower value 0.775 | locus YIL066C, strain RNR3, stronger effect = lower value 0.824 | locus YJL092W, strain hpr5, stronger effect = lower value 0.801 | locus YJL095W, strain BCK1 (second series), stronger effect = lower value 0.848 | locus YJL115W, strain asf1, stronger effect = lower value 0.843 | locus YJL129C, strain trk1, stronger effect = lower value 0.565 | locus YJL154C, strain vps35, stronger effect = lower value 0.792 | locus YJL164C, strain tpk1, stronger effect = lower value 0.873 | locus YJL166W, strain qcr8, stronger effect = lower value 0.853 | locus YJL187C, strain SWE1, stronger effect = lower value 0.833 | locus YJR043C, strain POL32, stronger effect = lower value 0.775 | locus YJR066W, strain TOR1, stronger effect = lower value 0.00921 | locus YKL160W, strain elf1, stronger effect = lower value 0.835 | locus YKR001C, strain vps1, stronger effect = lower value 0.85 | locus YKR026C, strain gcn3, stronger effect = lower value 0.79 | locus YKR091W, strain srl3, stronger effect = lower value 0.826 | locus YLL001W, strain dnm1, stronger effect = lower value 0.833 | locus YLL026W, stronger effect = lower value 0.829 | locus YLL041C, strain sdh2, stronger effect = lower value 0.803 | locus YLR027C, strain aat2, stronger effect = lower value 0.865 | locus YLR113W, strain HOG1, stronger effect = lower value 0.137 | locus YLR221C, strain rsa3, stronger effect = lower value 0.838 | locus YLR258W, strain gsy2, stronger effect = lower value 0.83 | locus YLR262C, strain YPT6 (second series), stronger effect = lower value 0.634 | locus YLR320W, strain mms22, stronger effect = lower value 0.833 | locus YLR330W, strain CHS5, stronger effect = lower value 0.883 | locus YLR342W, strain FKS1 (second series), stronger effect = lower value 0.713 | locus YLR342W, strain FKS1, stronger effect = lower value 0.831 | locus YLR370C, strain arc18, stronger effect = lower value 0.808 | locus YLR384C, strain iki3, stronger effect = lower value 0.818 | locus YLR418C, strain cdc73, stronger effect = lower value 0.729 | locus YML120C, strain ndi1, stronger effect = lower value 0.842 | locus YMR058W, strain fet3, stronger effect = lower value 0.824 | locus YMR125W, strain sto1, stronger effect = lower value 0.835 | locus YMR129W, stronger effect = lower value 0.812 | locus YMR205C, strain PFK2, stronger effect = lower value 0.81 | locus YMR231W, strain pep5, stronger effect = lower value 0.817 | locus YNL071W, strain lat1, stronger effect = lower value 0.849 | locus YNL183C, strain NPR1, stronger effect = lower value 0.0159 | locus YNL209W, strain ssb2, stronger effect = lower value 0.862 | locus YNL233W, strain BNI4, stronger effect = lower value 0.852 | locus YNL307C, strain MCK1, stronger effect = lower value 0.695 | locus YNL322C, strain KRE1 (second series), stronger effect = lower value 0.801 | locus YNR049C, strain mso1, stronger effect = lower value 0.813 | locus YOR001W, strain rrp6, stronger effect = lower value 0.872 | locus YOR070C, strain gyp1, stronger effect = lower value 0.848 | locus YOR080W, strain dia2, stronger effect = lower value 0.847 | locus YOR083W, strain WHI5, stronger effect = lower value 0.834 | locus YOR106W, strain vam3, stronger effect = lower value 0.821 | locus YOR184W, strain ser1, stronger effect = lower value 0.819 | locus YOR231W, strain MKK1, stronger effect = lower value 0.105 | locus YOR265W, strain rbl2, stronger effect = lower value 0.843 | locus YOR270C, strain vph1, stronger effect = lower value 0.674 | locus YOR290C, strain snf2, stronger effect = lower value 0.852 | locus YPL051W, strain arl3, stronger effect = lower value 0.831 | locus YPL078C, strain atp4, stronger effect = lower value 0.807 | locus YPL240C, strain hsp82, stronger effect = lower value 0.836 | locus YPL256C, strain CLN2, stronger effect = lower value 0.116
inactive: locus YBR023C, strain chs3, stronger effect = lower value 0.924 | locus YBR229C, strain ROT2, stronger effect = lower value 0.983 | locus YCL029C, strain bik1, stronger effect = lower value 0.999 | locus YDL101C, strain DUN1, stronger effect = lower value 0.972 | locus YDL185W, strain tfp1, stronger effect = lower value 0.979 | locus YDL192W, strain arf1, stronger effect = lower value 0.974 | locus YDR101C, strain arx1, stronger effect = lower value 0.984 | locus YDR150W, strain NUM1, stronger effect = lower value 0.996 | locus YDR162C, strain NBP2, stronger effect = lower value 0.852 | locus YDR195W, strain ref2 0.998 | locus YDR318W, strain mcm21, stronger effect = lower value 0.959 | locus YDR388W, stronger effect = lower value 0.975 | locus YEL061C, strain CIN8, stronger effect = lower value 0.952 | locus YER110C, stronger effect = lower value 1.01 | locus YGL078C, strain dbp3, stronger effect = lower value 0.979 | locus YGL086W, strain mad1, stronger effect = lower value 0.96 | locus YGL248W, strain PDE1, stronger effect = lower value 0.92 | locus YGR135W, strain pre9, stronger effect = lower value 0.895 | locus YHR013C, strain ard1, stronger effect = lower value 0.988 | locus YHR079C, strain IRE1 (second series), stronger effect = lower value 0.988 | locus YHR094C, strain hxt1, stronger effect = lower value 1 | locus YHR200W, strain rpn10, stronger effect = lower value 0.95 | locus YIL073C, strain SPO22, stronger effect = lower value 0.858 | locus YIL125W, strain kgd1, stronger effect = lower value 0.981 | locus YIR030C, strain dcg1, stronger effect = lower value 0.965 | locus YJL134W, strain LCB3, stronger effect = lower value 0.994 | locus YJL168C, strain set2, stronger effect = lower value 0.99 | locus YJL187C, strain SWE1 (second series), stronger effect = lower value 0.941 | locus YJR075W, strain HOC1, stronger effect = lower value 0.93 | locus YKL009W, strain mrt4, stronger effect = lower value 0.896 | locus YKL068W, stronger effect = lower value 0.99 | locus YKL085W, strain MDH1 (second series), stronger effect = lower value 0.957 | locus YKL085W, strain MDH1, stronger effect = lower value 0.957 | locus YKL190W, strain CNB1, stronger effect = lower value 0.962 | locus YLR039C, strain RIC1, stronger effect = lower value 0.808 | locus YLR058C, strain SHM2, stronger effect = lower value 0.951 | locus YLR102C, strain apc9, stronger effect = lower value 0.982 | locus YLR262C, strain YPT6, stronger effect = lower value 0.821 | locus YLR268W, strain sec22, stronger effect = lower value 0.914 | locus YLR357W, strain rsc2, stronger effect = lower value 0.873 | locus YLR371W, strain rom2, stronger effect = lower value 0.987 | locus YML016C, strain PPZ1, stronger effect = lower value 0.991 | locus YML032C, strain rad52, stronger effect = lower value 0.933 | locus YML124C, strain tub3, stronger effect = lower value 0.97 | locus YMR078C, strain ctf18, stronger effect = lower value 0.98 | locus YMR223W, strain ubp8, stronger effect = lower value 0.945 | locus YMR307W, strain GAS1, stronger effect = lower value 0.842 | locus YNL067W, strain RPL9B, stronger effect = lower value 0.967 | locus YNL128W, strain TEP1, stronger effect = lower value 1.01 | locus YNL153C, strain GIM3, stronger effect = lower value 0.937 | locus YNL248C, strain rpa49, stronger effect = lower value 0.921 | locus YNL250W, strain rad50, stronger effect = lower value 0.994 | locus YNL271C, strain bni1, stronger effect = lower value 0.982 | locus YNL298W, strain CLA4, stronger effect = lower value 0.928 | locus YNR052C, strain pop2, stronger effect = lower value 0.993 | locus YOL012C, strain htz1 0.909 | locus YOL147C, strain pex11, stronger effect = lower value 0.975 | locus YOR061W, strain CKA2, stronger effect = lower value 0.947 | locus YOR069W, strain VPS5, stronger effect = lower value 0.991 | locus YOR136W, strain idh2, stronger effect = lower value 0.983 | locus YOR144C, strain elg1, stronger effect = lower value 0.978 | locus YOR316C, strain cot1, stronger effect = lower value 0.988 | locus YPL106C, strain sse1, stronger effect = lower value 0.968 | locus YPR119W, strain clb2, stronger effect = lower value 0.988 | locus YPR141C, strain kar3, stronger effect = lower value 0.99 | locus YPR163C, strain tif3, stronger effect = lower value 0.952 | locus YPR167C, strain met16, stronger effect = lower value 0.944 | strain wtn01, stronger effect = lower value 0.954
0.134 (active) and 0.985 (inactive): locus YHR030C, strain SLT2, stronger effect = lower value
